Laboratory results published in PubChem BioAssay (NCI).
About 79,000 compounds went through this panel and 15% of them were active in at least one assay; those are over-represented in the sample as a whole. Rule as the data show it: active = growth inhibition above about 70%; inactive = the rest.

How the values were obtained:
[1] = NCI Yeast Anticancer Drug Screen. Data for the rad50 strain (AID 155);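 also: 0% = growth of vehicle-only cultures of the same strain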; conditions: S. cerevisiae rad50 strain growth inhibition; at 50.0 µM; hits give high values
Method in brief: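 Compounds were tested on a yeast strain with an engineered DNA damage repair alteration; the reported value is growth inhibition normalised to vehicle treatment.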

[2] = NCI Yeast Anticancer Drug Screen. Data for the mec2-1 strain (AID 157); conditions: S. cerevisiae mec2-1 strain, at 50.0 µM, hits give high values
Method in brief: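 Readout is yeast growth inhibition, normalised to vehicle-treated controls, in the mec2-1 strain exposed to compound.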

[3] = NCI Yeast Anticancer Drug Screen. Data for the sgs1 mgt1 strain (AID 161);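 also: 0% = growth of cultures given vehicle only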; conditions: S. cerevisiae sgs1 mgt1 strain, at 50.0 µM, hits give high values
Method in brief: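 This yeast growth screen uses a strain with defined DNA-repair lesions; compound-treated growth is compared with vehicle-treated growth.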

[4] = NCI Yeast Anticancer Drug Screen. Data for the cln2 rad14 strain (AID 165);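 also: 0% = growth equal to vehicle treated cultures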; conditions: S. cerevisiae cln2 rad14 strain, at 50.0 µM, hits give high values
Method in brief: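 Relative to vehicle controls, growth inhibition of compound-treated cln2 rad14 yeast was recorded.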

[5] = NCI Yeast Anticancer Drug Screen. Data for the bub3 strain (AID 167); conditions: S. cerevisiae bub3 mutant strain, at 50.0 µM, hits give high values
Method in brief: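 Growth of a checkpoint-deficient yeast mutant is measured after compound exposure. Values represent inhibition relative to vehicle.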

[6] = NCI Yeast Anticancer Drug Screen. Data for the mlh1 rad18 strain (AID 175); conditions: S. cerevisiae mlh1 rad18 strain growth inhibition; at 50.0 µM; hits give high values
Method in brief: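 Test agents were incubated with a yeast strain of defined genotype (DNA damage repair defect). Inhibition of growth was derived by comparison with vehicle-exposed cultures.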

Measured: growth inhibition

O=C(O)c1cccc(Sc2ccccc2)c1
inactive: [1] -0.05% | [2] 9.25% | [3] 8.25% | [4] -0.85% | [5] -18.9% | [6] 16.6%

CCOC(=O)c1c(Cl)c(CC)c(Cl)n2c1nc1ccccc12
inactive: [1] -12.7% | [2] -7.45% | [3] 14.8% | [4] -9.6% | [5] -2.8% | [6] 4.05%

CCCCCCCOC(=O)C(CC)CC
inactive: [1] 6.8% | [2] -6.45% | [3] 5.45% | [4] 2.85% | [5] 2.65% | [6] 6.45%

Cc1c(C)c2ccc(OC(C)C(=O)O)cc2oc1=O (stereo not drawn)
inactive: [1] -10.9% | [2] 0.8% | [3] 22.2% | [4] 31.5% | [5] 10.1% | [6] 36%

Cc1cccc(C)c1Nc1nc(C)c(C(=O)CC(=O)C(=O)Nc2c(C(C)C)cccc2C(C)C)s1
inactive: [1] 18.3% | [2] -6.35% | [3] 46.3% | [4] -15.7% | [5] -3.55% | [6] 19.6%

NNC(=O)/C(NC(=O)c1ccccc1)=C(\N)c1cccc([N+](=O)[O-])c1
inactive: [1] -34.4% | [2] -30.4% | [3] 11.7% | [4] 3.25% | [5] -13.1% | [6] 0.9%

Cc1ccc(C)c(N2C(=O)C(=O)C(c3nc4ccccc4s3)/C(=N/NC(=O)NN)C2=O)c1 (stereo not drawn)
inactive: [1] 1.9% | [2] 14.1% | [3] -5.75% | [4] -2.55% | [5] -2.1% | [6] -16.9%

CC(C)(C)Oc1cc(F)c(C(C)(C)C)cc1C(C)(C)C
inactive: [1] -4% | [2] -7.4% | [3] -2.4% | [4] 8.75% | [5] 0.05% | [6] 10.7%

O=C(O)Cc1ccc2c(c1)C(=O)C(=O)N2
inactive: [1] 18.6% | [2] 18.6% | [3] 7.05% | [4] -8.75% | [5] -18.7% | [6] 15.1%

O=C(O)c1ccc(Cl)c(C(=O)O)c1
inactive: [1] 13.8% | [2] 4.65% | [3] 26.7% | [4] 3.15% | [5] -11.7% | [6] 11.8%

CC(N)CCN (stereo not drawn)
inactive: [1] 3.7% | [2] 11.2% | [3] -5.55% | [4] 10.8% | [5] 12.1% | [6] 1.55%

CC(C)(C)C(=O)OCC1C(=O)OCC1C(=O)N1Cc2cc3ccccc3nc2C1 (stereo not drawn)
inactive: [1] -7.7% | [2] -19.9% | [3] 1.55% | [4] -13% | [5] -8.2% | [6] -16.2%

CC(=O)Nc1ccc(S(=O)(=O)c2ccc(NC(C)=O)cc2)cc1
inactive: [1] -10.6% | [2] -10.1% | [3] -48.5% | [4] -6.2% | [5] -26.5% | [6] -40.8%

CC(C)(C)CC(C)(C)c1ccc(OCCOc2ccc(C(=O)NCCNC(=O)c3ccc4ccccc4c3O)cc2N)cc1
inactive: [1] -13% | [2] -5.25% | [3] 3.85% | [4] 26.4% | [5] -7.1% | [6] -16.6%

CC(=O)Nc1cc(-c2ccccc2)ccc1O
inactive: [1] 56.7% | [2] 30.1% | [3] 56.8% | [4] 32.2% | [5] 40.2% | [6] 57.4%

c1ccc(N=C2SC(=NC3CCCCC3)N(C3CCCCC3)C2=Nc2ccccc2)cc1
inactive: [1] 3.35% | [2] -18.9% | [3] -0.05% | [4] 9.1% | [5] -4.9% | [6] -29.3%

NC(=O)Cc1ccncc1
inactive: [1] 5.95% | [2] -2.85% | [3] -3.95% | [4] -9.9% | [5] -2.7% | [6] 1.55%

COc1ccc(CC(C)=C(C#N)C#N)cc1OC
inactive: [1] -10.8% | [2] -2.45% | [3] -8.25% | [4] 11.8% | [5] -0.05% | [6] -17.3%

C1=C(c2ccccc2)c2ccccc2CC1
inactive: [1] -10.3% | [2] -7.25% | [3] -0.35% | [4] -3.45% | [5] 2.2% | [6] 3%

CCCCCCC1OCCC(C)O1 (stereo not drawn)
inactive: [1] 7.6% | [2] 5.95% | [3] 16.9% | [4] -10.3% | [5] -22.4% | [6] 12.9%

Cc1ccc(NCC(=O)N2CC(=O)Nc3ccccc32)cc1
inactive: [1] -28.6% | [2] -21% | [3] -35.2% | [4] -4.45% | [5] -23.2% | [6] -15.8%

CCOC(=O)c1ccc(N=Cc2ccc(N(CCC#N)S(=O)(=O)c3ccccc3)cc2C)cc1
inactive: [1] -3.9% | [2] 15.1% | [3] -20% | [4] 6.95% | [5] 2.95% | [6] -3.95%

CC(C)(C)Nc1ccc([N+](=O)[O-])cc1[N+](=O)[O-]
inactive: [1] 26.4% | [2] -21.9% | [3] 6.6% | [4] 7.95% | [5] 25.2% | [6] -10.7%

CCOC(=O)C1=C(O)C(=O)N(Cc2ccccc2)C1
inactive: [1] -4.65% | [2] -29.6% | [3] 14.3% | [4] -0.7% | [5] 49.5% | [6] -23.8%

O=C(O)Cc1cc(O)c(CC(=O)O)cc1O
inactive: [1] -11.9% | [2] -21.9% | [3] -49.4% | [4] -20.4% | [5] -22.4% | [6] -4.1%

C=CCOC(=O)C1CC=CCC1C(=O)OCC=C (stereo not drawn)
inactive: [1] -17.6% | [2] -26.9% | [3] -17.9% | [4] -15.2% | [5] -3.95% | [6] -9.8%

O=C1C2CCCC2C1(c1ccccc1)c1ccccc1 (stereo not drawn)
inactive: [1] -7.25% | [2] 38.6% | [3] 64.2% | [4] -36.4% | [5] 49.9% | [6] 10.8%

CC1=NN(c2ccccc2)C(=O)/C1=C\c1ccc([N+](=O)[O-])cc1
inactive: [1] 25.9% | [2] 29.1% | [3] 28.4% | [4] 18.9% | [5] 18.4% | [6] 19.5%

COc1ccc(-c2cc(N3CCN(c4ccccc4)CC3)c(C#N)c(=O)o2)cc1
inactive: [1] 25.1% | [2] 3.3% | [3] 18.5% | [4] 15.8% | [5] -2.1% | [6] 12.1%

O=C(CC(=O)C(=O)CC(=O)OCc1ccccc1)OCc1ccccc1
inactive: [1] 15% | [2] -19.9% | [3] -0.3% | [4] 11.9% | [5] -21.3% | [6] 2.55%

Clc1ccc(C2SCCS2)c(Cl)c1
inactive: [1] 56.8% | [2] 28.2% | [3] 59.1% | [4] 31.8% | [5] 33.8% | [6] 38.5%

CC(Cc1ccccc1)NC(=O)c1ccncc1 (stereo not drawn)
inactive: [1] 2.5% | [2] 7.45% | [3] -5.4% | [4] -39.7% | [5] -0.85% | [6] 2%

O=C1OC(=Nc2ccccc2Cl)c2ccccc21
inactive: [1] -21.6% | [2] -21.5% | [3] -5.05% | [4] -9.1% | [5] 14.5% | [6] 18.3%

CCc1nc(N)nc(N)c1-c1ccc(NC(C)c2ccccc2)c([N+](=O)[O-])c1 (stereo not drawn)
inactive: [1] 13.6% | [2] -8.4% | [3] 14.5% | [4] -1.1% | [5] 9.1% | [6] -7.6%

Cc1cccc(C)c1-n1c(C)nc2[nH]cc(C)c2c1=N
inactive: [1] 6.35% | [2] -6.25% | [3] 4.55% | [4] 5.1% | [5] 17.1% | [6] 8.95%

O=C(N/N=C\c1ccc([N+](=O)[O-])cc1)Nc1ccc2ccccc2c1
inactive: [1] 3.15% | [2] 8.1% | [3] 1.85% | [4] 8.3% | [5] 25.2% | [6] 14.1%

CC(Oc1cc2oc(=O)cc(-c3ccccc3)c2cc1Cl)C(=O)O (stereo not drawn)
inactive: [1] -13.6% | [2] 9.45% | [3] 7.05% | [4] 14.7% | [5] -9.35% | [6] -7.1%

CN(C)c1ccc(C2N(C)CCN2C)cc1
inactive: [1] -10.4% | [2] 6.85% | [3] 9.85% | [4] -1.8% | [5] -7.5% | [6] -12.8%
